# Source: PubChem
# The entries come from a sample that favours hits as a whole.
# DT40 TDP1 CPT – DT40-hTDP1 cell growth loss with CPT | chicken DT40 Tdp1-/-;hTDP1 cells + 20 nM CPT, ATP luminescence, 48 h | Potency, µM (highest dose often 46.2 µM), for inactives: top-dose activity change, negative = growth inhibition, hits mostly inhibitors | 12% of 420,000 active; note: potency is the fitted concentration of half-maximal effect; nearly all actives have a fitted effect of over 55% in size
#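 Cell growth measured by CellTiter-Glo luminescence after a minimum 48 h, 37 C compound exposure with 20 nM CPT in Tdp1-knockout DT40 cells stably expressing hTDP1, seeded 400/well; qHTS titration format.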
# DT40 TDP1 no CPT – qHTS for Inhibitors of human tyrosyl-DNA phosphodiesterase 1 (TDP1): qHTS in cells in absence of CPT | Potency, µM (titrated, usually from 46.2 µM), inactives show at the highest dose activity change, negative = growth inhibition, actives largely listed as inhibitors | DT40 Tdp1-/- hTDP1 cells, no CPT, ATP luminescence, 48 h | 15% of 420,000 active | AID 686978, 2013; note: potency is the fitted concentration of half-maximal effect; nearly all actives have a fitted effect of over 55% in size
#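 Stably hTDP1-transfected Tdp1-null chicken DT40 cells were treated with library compounds minus camptothecin and grown for at least 48 hr at 37 °C, after which cellular ATP was quantified by luminescence.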
# HT1080 IDH1KD tx – toxicity to HT-1080 IDH1 knockdown cells (counter line); HT-1080 IDH1 knockdown viability, ATP luminescence, 48 h; Potency, µM (series often up to 46.1 µM), without a hit: at the highest dose activity, negative = toxicity, usual class: cytotoxic; 2% of 360,000 active;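 note: potency is the fitted concentration of half-maximal effect; 0% = DMSO wells and -100% = cell-free medium wells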
#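 Assay cells: HT-1080 with IDH1 knockdown, 750 per well, RPMI/5% FBS. Exposure: 48 h at 37 °C following 2 h pre-incubation. Read: CellTiter-Glo luminescence; fitted concentration-response, curve class assigned.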
# HT1080NT lethal – kills 2HG-producing HT-1080-NT fibrosarcoma cells | HT-1080-NT fibrosarcoma viability, CellTiter-Glo ATP luminescence, 48 h | Potency, µM (top dose mostly 46.1 µM), inactives show at the highest dose activity, negative = less viability, most hits filed as cytotoxic | 1.6% of 360,000 active | AID 686970;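 note: NT is the 2HG producing partner of a matched IDH1 knockdown line; potency is the fitted concentration of half-maximal effect; 0% = DMSO-treated cells and -100% = media-only wells without cells; nearly all actives have a fitted effect of over 55% in size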
#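 Viability of the 2HG-overproducing fibrosarcoma line after 48 hours of compound exposure at 37 degrees C was determined by luminescence with CellTiter-Glo, and concentration-effect curves were then fitted and categorized.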
# ALOX12 inh – inhibitors of human 12S-lipoxygenase ALOX12; purified 12hLO, xylenol orange hydroperoxide absorbance; Potency, µM (series often up to 108 µM), without a hit: top-dose activity change, negative = inhibition, hits mostly inhibitors; AID 1671190; 1.1% of 580,000 active; note: potency is the fitted concentration of half-maximal effect
# Target sequence (P18054 whole entry, looked up): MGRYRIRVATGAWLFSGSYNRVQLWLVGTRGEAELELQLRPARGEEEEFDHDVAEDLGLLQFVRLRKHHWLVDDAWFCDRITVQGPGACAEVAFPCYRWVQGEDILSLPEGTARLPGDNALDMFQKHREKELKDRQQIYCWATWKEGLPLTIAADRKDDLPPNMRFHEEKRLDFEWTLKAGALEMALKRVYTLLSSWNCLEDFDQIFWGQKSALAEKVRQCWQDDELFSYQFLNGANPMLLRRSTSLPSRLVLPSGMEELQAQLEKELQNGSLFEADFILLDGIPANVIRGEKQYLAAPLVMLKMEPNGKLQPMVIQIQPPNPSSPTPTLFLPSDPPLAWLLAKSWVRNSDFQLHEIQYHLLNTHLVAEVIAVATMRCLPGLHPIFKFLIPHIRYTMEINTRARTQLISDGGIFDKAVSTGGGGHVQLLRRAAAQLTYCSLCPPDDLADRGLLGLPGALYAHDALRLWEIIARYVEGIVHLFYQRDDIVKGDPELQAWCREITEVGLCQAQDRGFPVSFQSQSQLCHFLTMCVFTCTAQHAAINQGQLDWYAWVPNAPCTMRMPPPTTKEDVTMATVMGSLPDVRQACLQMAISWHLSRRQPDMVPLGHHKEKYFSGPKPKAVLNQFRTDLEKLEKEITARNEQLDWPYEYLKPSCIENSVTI
#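 Purified human 12hLO (150 nM final) in 25 mM Hepes, 0.01% Triton X-100, pH 7.0 was preincubated 15 min at room temperature with compound. Then 40 uM arachidonic acid was added, 30 min. Hydroperoxide was read by Fe-XO absorbance ratio 573/405 nm.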
# IL-1B inflam inh – blocks inflammasome-driven IL-1 beta release; THP-1 LPS/ATP IL-1B secretion, AlphaLISA, 16 h; active compounds read low; activity change, % at 57.5 µM; 4.7% of 360,000 active; in the data active = activity change below about -50%; inconclusive = mostly about -30% to -49%
#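 Secreted IL-1B measured by AlphaLISA bead assay after 16 h compound exposure of THP-1 cells; compounds (final up to 57.5 uM) added 1 h before LPS (250 ng/mL) and ATP (1.25 mM) stimulation; lower signal means less secretion.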
# An asterisk follows results filed as active; ? = inconclusive; . = no result given; ! = repeats disagree; [ ] = another dose, or the depositor's remark. Unless noted, calls come from the whole dose curve; as a rule, active = well fitted curve in the direction sought with a large enough effect; inconclusive = small, poorly fitted or top-dose-only effect, or another doubt; inactive = no such curve, though single readings can be large; an effect the other way counts as inactive or inconclusive. Unless noted, % is set by controls: 0 for no effect and ±100 for the full control effect.
SMILES,DT40 TDP1 CPT,DT40 TDP1 no CPT,HT1080 IDH1KD tx,HT1080NT lethal,ALOX12 inh,IL-1B inflam inh
COc1ccc(CNC(=O)c2ccc(Cn3nc(C)c([N+](=O)[O-])c3C)o2)cc1,?,23µM*,-15%,0%,-4%,-23
CCOc1ccc(NC(=O)COC(=O)c2ncc(Cl)c(Cl)c2Cl)cc1,-2%,2%,-3%,3%,0%,7
CN(c1ccccc1)S(=O)(=O)c1ccc(C(=O)Nc2cccc(S(=O)(=O)N3CCOCC3)c2)cc1,7.3µM*,7.3µM*,-22%,-16%,-5%,-12
CS(=O)(=O)c1cccc(NC(=O)CSc2nc(C3CC3)n(-c3ccccc3)n2)c1,.,.,.,.,-11%,.
Cc1nc(NC(=O)C(C)Sc2nnc(-c3cccc(F)c3)n2C)sc1C (stereo not given),.,.,.,.,-2%,.
O=C1[C@H](Cc2ccccc2)NCC=CC[C@@H](c2ccc(Cl)cc2)N1Cc1ccccc1,?,10µM*,-21%,-19%,?,?
O=c1cc(-c2ccccc2)nc2cc(-c3ccc(F)cc3)[nH]n12,7.3µM*,6.5µM*,?,?,57%,5
Cc1sc(N)nc1C12CC3CC(CC(C3)C1)C2,6%,?,-20%,0%,15%,-52*
NC(=O)CSc1cn(CCNC(=O)c2cccs2)c2ccccc12,-4%,-17%,6%,-6%,8%[57.4 µM],41
Cc1ccc2c(Cl)cc(Cl)c(OCC(=O)Nc3cc(S(=O)(=O)N(C)C)ccc3C)c2n1,23µM*,15µM*,-23%,-13%,4%,?
Cn1c(=O)n(CCCc2ccccc2)c(=O)c2c1nc1n2CCN1c1ccccc1,7.3µM*,6.5µM*,.,.,-18%,.
N#C/C(=C(/O)COc1ccc(Cl)cc1)c1nc2ccccc2s1,?,9.2µM*,-6%,-9%,-7%,19
CCCN1C/C(=C/c2cccc([N+](=O)[O-])c2)C(=O)/C(=C/c2cccc([N+](=O)[O-])c2)C1,1µM*,0.65µM*,23µM*,-5%,15%,-94*
Cc1ccc(C2=Nc3ccccc3N(CC(=O)Nc3cccc(F)c3)C(=O)C2)cc1C,?,18µM*,.,.,-21%,.
Cc1ccc(/C=N/NC(=O)c2ccc(Cl)cc2)s1,.,.,.,.,11%,.
O=C(/C=C(/c1ccc(Cl)cc1)n1cncn1)c1ccccc1,?,?,-10%,-7%,?,-58*
O=C(C1CCCC1)N1CCN(C2CCN(CCc3ccccc3)C2=O)CC1 (stereo not given),.,.,.,.,2%,.
Cc1ccc(C(=O)CSc2nc3cc(C(=O)NC4CCCC4)ccc3c(=O)n2CC2CCCO2)c(C)c1 (stereo not given),10µM*,?,.,.,-22%,.
Cc1nc(N2CCCCC2)ncc1C(=O)N[C@H]1[C@H]2CCO[C@H]2[C@@H]1N(C)C,.,.,.,.,36%,.
COc1ccc(-c2cc(C(F)(F)F)nc(N3CCCCCC3)n2)cc1,-10%,-20%,10%,8%,0%,24
COc1ccc2nc(NS(=O)(=O)c3ccc(Cl)cc3)c(Nc3ccc(C)cc3)nc2c1,.,.,.,.,-26%,.
CCOC(=O)/C(=N/Nc1ccc(Cl)cc1)S(=O)(=O)c1ccccc1,-26%,?,1%,-25%,-6%[57.4 µM],-69*
O=C(COC(=O)c1cnc(Cl)c(Cl)c1)Nc1cccc(S(=O)(=O)N2CCOCC2)c1,-14%,-17%,0%,-7%,-16%,-20
CC(C)C[C@H]1CNC(=S)N1C[C@H]1CCCN1C[C@H](CC(C)C)N1C[C@H](Cc2ccc(O)cc2)N(CC2CCCCCC2)C1=S,16µM*,8.2µM*,?,?,-68%,-59*
Cc1noc(C)c1S(=O)(=O)Nc1ccc2c(c1)C(=O)N([C@@H](C)CO)C[C@H](C)[C@@H](CN(C)Cc1ccc(C(F)(F)F)cc1)OCCCC[C@H](C)O2,?,?,?,?,-36%,?
SMILES,DT40 TDP1 CPT,DT40 TDP1 no CPT,HT1080 IDH1KD tx,HT1080NT lethal,ALOX12 inh,IL-1B inflam inh
COc1ccc(C(=O)N2CCC(C(NC(=O)c3ccccc3C)C(=O)NC(C)C(C)C)CC2)cc1 (stereo not given),.,.,.,.,32%,.
Cc1ccc(S(=O)(=O)N2CCN(CCc3ccccc3)CC2)c(C)c1,-4%,?,-28%,?,?,-3
Oc1cccc(C=Nc2cccc3ccccc23)c1O,?,?,23µM*,18µM*,?,-59*
COc1ccc(CNC(=O)Oc2ccccc2)cc1Cl,?,12µM*,-24%,-28%,0%,10
COc1ccc(C2CC(c3ccccc3)=NN2c2ccc(S(N)(=O)=O)cc2)cc1 (stereo not given),-13%,?,?,?,?,?
O=C(O)c1cc(-c2cccnc2)nc2ccc(Br)cc12,?,22%,14%,-1%,0%,36
COc1ccc(-c2csc(NC(=O)CCn3cnc4ccccc4c3=O)n2)cc1OC,?,18µM*,-2%,-6%,-17%[57.4 µM],?
CN(C)C1=NCCN1CCCC1CCCC1,?,12µM*,3%,8%,3%,23
Cc1ccc(NC(=O)CN(C)C(=O)Cc2c(Cl)cccc2Cl)cc1,?,16µM*,1%,-14%,-20%,1
CCOC(=O)c1c(S(=O)(=O)Nc2cc(C)ccc2OC)c(C)n(C)c1C,.,.,.,.,16%,.
COc1ccc(C2(C(=O)c3ccccc3)C(=O)c3ccccc3C2=O)cc1,?,-15%,-8%,8%,.,12
O=C(N/N=C1\CCCc2c1[nH]c1ccc(Cl)cc21)c1ccncc1,12µM*,10µM*,?,?,-12%,?
C=CCSC1=N/C(=C\c2cc(OCC)c(OC(C)=O)c([N+](=O)[O-])c2)C(=O)S1,16µM*,?,6%,-3%,?,19
COc1ccc(N2CCN(C(=O)CSc3nnc(-c4cccnc4)n3-c3ccccc3)CC2)cc1,-28%,-21%,-3%,0%,-14%,-18
Cc1oc(-c2ccccc2F)nc1CN1CCC(C(=O)NCc2ccco2)CC1,-16%,-16%,1%,4%,-8%,-9
Cc1cc(Br)cc(C)c1OCCCCN(C)C,29µM*,?,?,?,-20%,-21
COC[C@@H]1CN(c2cnccn2)C[C@H]1C(=O)Nc1cccnc1,.,.,.,.,20%,.
CCOC(=O)[C@]12CCC=C1N(Cc1cccc3ccccc13)C(=O)[C@H](CC(=O)NCCC(C)C)C2,23µM*,21µM*,?,?,3%,-55*
O=C(Nc1ccc2c(c1)CCC2)c1cccs1,-23%,-29%,-13%,0%,?,-63*
